11 molecules from PubChem BioAssay (NCI) can be followed below.

About 79,000 compounds went through this panel and 15% of them were active in at least one assay; those are over-represented in the sample as a whole. Values without a mark were called inactive. Active and inactive are the calls of the source. Cut-off read from the data, not from the text of the source: active = growth inhibition above about 70%; inactive = the rest.

The nature of test [1]: NCI Yeast Anticancer Drug Screen. Data for the rad50 strain (AID 155).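 Note: 0% = growth of vehicle-only cultures of the same strain.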 As to conditions: S. cerevisiae rad50 strain growth inhibition, stronger effect = higher value. In outline:
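Vehicle-treated cultures provide the reference for the growth inhibition reported for compound-exposed, repair-deficient yeast.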

Test [2] in a line: NCI Yeast Anticancer Drug Screen. Data for the mec2-1 strain (AID 157). To be noted: S. cerevisiae mec2-1 strain, stronger effect = higher value. In outline:
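Readout is yeast growth inhibition, normalised to vehicle-treated controls, in the mec2-1 strain exposed to compound.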

A short description of test [3]: NCI Yeast Anticancer Drug Screen. Data for the sgs1 mgt1 strain (AID 161).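 Note: 0% = growth of cultures given vehicle only.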 As to conditions: S. cerevisiae sgs1 mgt1 strain, stronger effect = higher value. In outline: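 Yeast cells carrying a defined DNA-repair defect were exposed to test compounds. Growth inhibition was measured relative to vehicle-treated controls.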
A short description of test [4]: NCI Yeast Anticancer Drug Screen. Data for the cln2 rad14 strain (AID 165).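 Note: 0% = growth equal to vehicle treated cultures.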 As to conditions: S. cerevisiae cln2 rad14 strain, stronger effect = higher value. The gist of the method:
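Relative to vehicle controls, growth inhibition of compound-treated cln2 rad14 yeast was recorded.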

Test [5] in a line: NCI Yeast Anticancer Drug Screen. Data for the bub3 strain (AID 167). To be noted: S. cerevisiae bub3 mutant strain, stronger effect = higher value. The gist of the method:
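Mutant yeast screening strain plus compound; vehicle-treated cultures serve as the 0% inhibition reference.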

A short description of test [6]: NCI Yeast Anticancer Drug Screen. Data for the mlh1 rad18 strain (AID 175). As to conditions: S. cerevisiae mlh1 rad18 strain growth inhibition, stronger effect = higher value. In outline:
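Test agents were incubated with a yeast strain of defined genotype (DNA damage repair defect). Inhibition of growth was derived by comparison with vehicle-exposed cultures.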

The mark [7] stands for this setting: at 5.0 µM (retest, dose inferred, filed as 0.5).
[8] abbreviates: at 50.0 µM (retest, dose inferred, filed as 5.0).

`CC(=O)N1CC(=O)NC1=S`: the growth inhibition is -10% in test [1] (setting [7]); -18% in test [1] (setting [8]); 69.6% in test [1] (at 50.0 µM); -11% in test [2] (setting [7]); -14% in test [2] (setting [8]); 39.9% in test [2] (at 50.0 µM). In addition, the growth inhibition in test [3] (setting [7]) is -5%; in test [3] (setting [8]), -17%; in test [3] (at 50.0 µM) it was 25.3%; in test [4] (setting [7]) it was -4%; in test [4] (setting [8]), 7%; in test [4] (at 50.0 µM) it was 53.1%. The growth inhibition is -36% in test [5] (setting [7]); -12% in test [5] (setting [8]); 5.45% in test [5] (at 50.0 µM); -24% in test [6] (setting [7]); -33% in test [6] (setting [8]); 67.3% in test [6] (at 50.0 µM).

Consider `NC1=C(Br)C(=O)c2ncccc2C1=O`, for which the growth inhibition in test [1] (setting [7]) was 56%; in test [1] (setting [8]), 94% (active); in test [1] (at 50.0 µM), 87.7% (active); in test [2] (setting [7]) it was 19%; in test [2] (setting [8]), 86% (active); in test [2] (at 50.0 µM) it was 91.5% (active). Further, the growth inhibition was 34% in test [3] (setting [7]); 93% (active) in test [3] (setting [8]); 91.5% (active) in test [3] (at 50.0 µM); 9% in test [5] (setting [7]); 83% (active) in test [5] (setting [8]); 90.3% (active) in test [5] (at 50.0 µM). Also, the growth inhibition in test [6] (setting [7]) is 50%; in test [6] (setting [8]) it was 95% (active).

Consider `O=C(NOC(=O)c1ccccc1)c1ccccc1`, for which the growth inhibition in test [1] (setting [7]) was 93% (active); in test [1] (setting [8]), 98% (active); in test [1] (at 50.0 µM), 99.3% (active); in test [2] (setting [7]) it was 64%; in test [2] (setting [8]) it was 99% (active); in test [2] (at 50.0 µM), 99.5% (active). For the same molecule, the growth inhibition was 82% (active) in test [3] (setting [7]); 99% (active) in test [3] (setting [8]); 99.5% (active) in test [3] (at 50.0 µM); 93% (active) in test [6] (setting [7]); 99% (active) in test [6] (setting [8]); 99.3% (active) in test [6] (at 50.0 µM).

As for `CC(C)c1ccc(Nc2n[nH]c(=S)s2)cc1`, the growth inhibition is 39% in test [1] (setting [7]); 82% (active) in test [1] (setting [8]); 86.1% (active) in test [1] (at 50.0 µM); 32% in test [2] (setting [7]); 79% (active) in test [2] (setting [8]); 83% (active) in test [2] (at 50.0 µM). Further, the growth inhibition in test [3] (setting [7]) was 35%; in test [3] (setting [8]), 68%; in test [3] (at 50.0 µM), 87.8% (active); in test [4] (setting [7]), 22%; in test [4] (setting [8]) it was 85% (active); in test [4] (at 50.0 µM), 84.6% (active). Further, the growth inhibition in test [5] (setting [7]) is 33%; in test [5] (setting [8]) it was 94% (active); in test [5] (at 50.0 µM) it was 87.5% (active); in test [6] (setting [7]) it was 41%; in test [6] (setting [8]) it was 82% (active); in test [6] (at 50.0 µM), 84.1% (active).

For the molecule `COC(=O)c1ccc(=O)c2nc3/c(=C/O)c(O)cc(=O)c3[nH]c12`, the growth inhibition in test [1] (setting [7]) is 98% (active); in test [1] (setting [8]), 92% (active); in test [1] (at 50.0 µM), 90% (active); in test [2] (setting [7]), 99% (active); in test [2] (setting [8]), 94% (active); in test [2] (at 50.0 µM) it was 92.1% (active). Also, the growth inhibition is 99% (active) in test [3] (setting [7]); 97% (active) in test [3] (setting [8]); 91.2% (active) in test [3] (at 50.0 µM); 96% (active) in test [4] (setting [7]); 96% (active) in test [4] (setting [8]); 89.3% (active) in test [4] (at 50.0 µM). The results for the growth inhibition in test [6] (setting [7]), in test [6] (setting [8]) and in test [6] (at 50.0 µM) were 99% (active), 95% (active) and 39.5%, respectively.

`COc1ccc(NC(=O)/C(=C/N2C(=O)/C(=C/c3ccc(OC)c(OC)c3)NC2=S)C(C)=O)cc1`: the growth inhibition in test [1] (setting [7]) is 5%; in test [1] (setting [8]), 66%; in test [1] (at 50.0 µM) it was 54.3%; in test [2] (setting [7]), -3%; in test [2] (setting [8]), 85% (active); in test [2] (at 50.0 µM), 53.1%. The growth inhibition was -5% in test [3] (setting [7]); 86% (active) in test [3] (setting [8]); 51.9% in test [3] (at 50.0 µM); -22% in test [4] (setting [7]); 51% in test [4] (setting [8]); 37% in test [4] (at 50.0 µM). In addition, the growth inhibition was -21% in test [5] (setting [7]); 76% (active) in test [5] (setting [8]); 64.8% in test [5] (at 50.0 µM); -6% in test [6] (setting [7]); 82% (active) in test [6] (setting [8]); 76.7% (active) in test [6] (at 50.0 µM).

Take `Cc1cc(C(N)=O)cc(C)c1C(=O)OCCCl`: the growth inhibition in test [1] (setting [7]) was -4%; in test [1] (setting [8]), -1%; in test [1] (at 50.0 µM), 31.7%; in test [2] (setting [7]), -5%; in test [2] (setting [8]), -2%; in test [2] (at 50.0 µM), 66.4%. Also, the growth inhibition was -4% in test [3] (setting [7]); -2% in test [3] (setting [8]); -4.05% in test [3] (at 50.0 µM); -3% in test [4] (setting [7]); -8% in test [4] (setting [8]); -114% in test [4] (at 50.0 µM). In addition, the growth inhibition in test [5] (setting [7]) is -2%; in test [5] (setting [8]), -2%; in test [5] (at 50.0 µM), 51.9%; in test [6] (setting [7]), -57%; in test [6] (setting [8]), 0%; in test [6] (at 50.0 µM), 58.1%.

For `Oc1cc(Cl)ccc1Cc1ccc(Cl)cc1O`, the growth inhibition in test [1] (setting [7]) is 97% (active); in test [1] (setting [8]), 100% (active); in test [1] (at 50.0 µM), 99.8% (active); in test [2] (setting [7]) it was 99% (active); in test [2] (setting [8]) it was 100% (active); in test [2] (at 50.0 µM), 99.7% (active). Moreover, the growth inhibition in test [3] (setting [7]) is 98% (active); in test [3] (setting [8]), 100% (active); in test [3] (at 50.0 µM), 99.6% (active); in test [4] (setting [7]), 98% (active); in test [4] (setting [8]) it was 94% (active); in test [4] (at 50.0 µM), 99.5% (active). The growth inhibition is 99% (active) in test [5] (setting [7]); 100% (active) in test [5] (setting [8]); 99.6% (active) in test [5] (at 50.0 µM); 96% (active) in test [6] (setting [7]); 96% (active) in test [6] (setting [8]); 99.7% (active) in test [6] (at 50.0 µM).

Consider `CCCCCCCCCCCCCCCCCC1=NCCCN1CCO`, for which the growth inhibition was 7% in test [1] (setting [7]); 6% in test [1] (setting [8]); 96.8% (active) in test [1] (at 50.0 µM); 5% in test [2] (setting [7]); 5% in test [2] (setting [8]); 87.5% (active) in test [2] (at 50.0 µM). Further, the growth inhibition in test [3] (setting [7]) was 14%; in test [3] (setting [8]), 8%; in test [3] (at 50.0 µM) it was 40%; in test [5] (setting [7]) it was 4%; in test [5] (setting [8]), 7%; in test [5] (at 50.0 µM) it was 61.1%. Moreover, the growth inhibition in test [6] (setting [7]) was 23%; in test [6] (setting [8]) it was 7%; in test [6] (at 50.0 µM), 83% (active).

As for `O=C1CCC2(C=C(Br)C(=O)C(Br)=C2)O1`, the growth inhibition in test [1] (setting [7]) is 42%; in test [1] (setting [8]) it was 87% (active); in test [1] (at 50.0 µM) it was 91.8% (active); in test [2] (setting [7]), 46%; in test [2] (setting [8]), 96% (active); in test [2] (at 50.0 µM), 93.5% (active). Besides, the growth inhibition in test [3] (setting [7]) is 92% (active); in test [3] (setting [8]) it was 99% (active); in test [4] (setting [7]) it was 91% (active); in test [4] (setting [8]) it was 99% (active); in test [5] (setting [7]), 92% (active); in test [5] (setting [8]) it was 100% (active). Further, the results for the growth inhibition in test [6] (setting [7]), in test [6] (setting [8]) and in test [6] (at 50.0 µM) were 31%, 94% (active) and 92.3% (active), respectively.

As to `O=C(c1ccccc1)C(O)C(Br)(CBr)c1ccccc1` (stereo unspecified), the growth inhibition was 19% in test [1] (setting [7]); 97% (active) in test [1] (setting [8]); 90.7% (active) in test [1] (at 50.0 µM); 11% in test [2] (setting [7]); 98% (active) in test [2] (setting [8]); 94.5% (active) in test [2] (at 50.0 µM). The growth inhibition in test [3] (setting [7]) is 4%; in test [3] (setting [8]), 98% (active); in test [3] (at 50.0 µM) it was 97.3% (active); in test [4] (setting [7]), 15%; in test [4] (setting [8]) it was 82% (active); in test [4] (at 50.0 µM) it was 94.8% (active). In addition, the growth inhibition in test [6] (setting [7]) was 6%; in test [6] (setting [8]), 97% (active); in test [6] (at 50.0 µM), 93.7% (active).
